The list is not random: actives were taken first. Their share in the collection is about 9.4%.
Rab9 prom act – Rab9 promoter activation; Huh7 Rab9 promoter-luciferase reporter, luminescence, 24 h; Potency, µM (doses to about 9.22 µM), most hits filed as activators; 2.8% of 320,000 active; AID 485297; further: nearly all actives have a fitted effect of over 60% in size
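Huh7 cells stably carrying a Rab9 promoter-luciferase reporter, 1500 cells per well in OP-MEM I with 10% FBS, treated with compound 24 hours at 37C. Luciferase activity read by luminescence after 10 minutes with Amplite reagent.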
ELG1 DNA repair – inhibitors of ELG1-dependent DNA repair in HEK293T cells; HEK293T ELG1-luciferase reporter, luminescence, 16 h; DNA damage induced by 5-fluorouridine; Potency, µM (top dose mostly 46.1 µM), most hits filed as inhibitors; 2.3% of 330,000 active; AID 504467; further: nearly all actives have a fitted effect of over 55% in size
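Overnight (16 hr) co-exposure of 2,000 cells/well to 5-fluorouridine and compound at 37 °C preceded detection. Luciferase was quantified via ONE-Glo luminescence; loss of signal denotes inhibition.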
NPC1 promoter act – NPC1 promoter activation | Huh7 NPC1 promoter luciferase reporter, 24 h | 2.4% of 320,000 active | AID 485313 | Potency, µM (series often up to 9.22 µM), most hits filed as activators; further: nearly all actives have a fitted effect of over 60% in size
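Huh7 reporter cells (NPC1 promoter driving luciferase) are dosed with compound for 24 h at 37 °C, 5% CO2; luciferase detection reagent is then added and luminescence measured after 10 min at ambient temperature.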
SMN2 splice enh – increases expression of the SMN2 splice variant; HEK293 SMN2-luciferase splicing reporter, luminescence, 30-36 h; Potency, µM (titrated, usually from 46.1 µM), hits mostly activators; 2.8% of 210,000 active; AID 1458; further: nearly all actives have a fitted effect of over 55% in size
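HEK293 cells carry an SMN2 […]–luciferase reporter in which exon 7 inclusion puts luciferase in frame. Cells were plated 10-12 h before compound addition, then incubated 30-36 h at 37C. ONE-Glo luminescence was read; sodium butyrate at 4.5 mM final served as control.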
ELG1 genotoxic – genotoxicity induction in ELG1-luciferase HEK293T cells; HEK293T ELG1-luciferase reporter, luminescence, 16 h; Potency, µM (series often up to 46 µM), hits mostly activators; 1.3% of 330,000 active; AID 504466; further: nearly all actives have a fitted effect of over 60% in size
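Luminescence read-out: rising ELG1-luciferase signal, reflecting elevated ELG1 protein under genetic stress, flags genotoxic compounds. Cells were treated for 16 hr at 37 °C before ONE-Glo detection.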
FLuc modulator – firefly luciferase modulation, counter-screen for miR-21 project; AID 588342; P08659; 6.9% of 360,000 active; purified FLuc, Km substrates, luminescence inhibition; Potency, µM (series often up to 57.5 µM), hits mostly inhibitors; further: nearly all actives have a fitted effect of over 55% in size
Target sequence (P08659 whole entry, looked up): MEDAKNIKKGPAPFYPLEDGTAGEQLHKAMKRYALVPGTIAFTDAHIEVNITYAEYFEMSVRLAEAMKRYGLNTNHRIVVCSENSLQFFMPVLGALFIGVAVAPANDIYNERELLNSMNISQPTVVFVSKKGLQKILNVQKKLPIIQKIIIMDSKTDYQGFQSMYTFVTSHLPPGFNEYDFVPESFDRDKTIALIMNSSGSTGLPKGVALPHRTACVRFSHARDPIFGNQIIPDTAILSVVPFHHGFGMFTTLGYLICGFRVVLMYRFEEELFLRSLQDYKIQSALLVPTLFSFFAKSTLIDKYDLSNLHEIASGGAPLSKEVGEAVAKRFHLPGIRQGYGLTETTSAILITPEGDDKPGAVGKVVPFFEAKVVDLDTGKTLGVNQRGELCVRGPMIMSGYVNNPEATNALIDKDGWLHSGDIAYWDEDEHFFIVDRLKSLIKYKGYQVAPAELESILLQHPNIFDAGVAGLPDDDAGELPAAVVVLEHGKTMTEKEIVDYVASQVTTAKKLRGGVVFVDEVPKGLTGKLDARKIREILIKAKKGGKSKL
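Biochemical qHTS of compounds, final roughly 60 µM downward over six points, against 10 nM purified firefly luciferase using Km concentrations of substrates (10 uM D-luciferin, 10 uM ATP) in Tris acetate pH 7.5 buffer; luminescence output.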
Hits are given with their value; . = inactive; ? = inconclusive; / = no result shown; [ ] = remark or other dose. The call rests on the fitted dose curve; in most records, active means well fitted curve in the direction sought with a large enough effect; inconclusive means small, poorly fitted or top-dose-only effect, or another doubt; inactive means no such curve, though single readings can be large; an effect the other way counts as inactive or inconclusive.

SMILES | Rab9 prom act | ELG1 DNA repair | NPC1 promoter act | SMN2 splice enh | ELG1 genotoxic | FLuc modulator
Cc1cccc(-c2cc(C(=O)Nc3ccncc3)c3ccccc3n2)c1 | . | ? | . | / | . | 24µM
COc1cccc(CNC(=O)Cn2c(=O)ccc3cc(S(=O)(=O)N4CCC(C)CC4)ccc32)c1 | / | / | / | / | / | .
CCC(=O)N1CCc2cc(Br)cc(S(=O)(=O)NCCc3ccc(C)cc3)c21 | / | / | / | / | / | .
Cc1ccc(NC(=S)N2CCCC(O)C2)cc1 (configuration not stated) | . | ? | . | ? | ? | 16.9µM
COC(=O)C(C)Oc1ccc(-c2nccc(-c3ccccn3)n2)cc1 (configuration not stated) | . | . | . | / | . | 19µM
Cc1ccc(CNC(=O)c2cc(-c3cc(C)cc(C)c3O)n[nH]2)cc1 | . | . | . | / | . | .
Cc1ccc(Nc2nc(C3CC3)cs2)cc1 | 3.55µM | ? | 3.98µM | 3.98µM | 8.2µM | 3.79µM
Cc1ccc(-n2ncc3c(Nc4ccc(Oc5ccccc5)cc4)ncnc32)cc1 | / | / | / | / | / | .
COc1ccc(CCNC(=O)c2cc3c(=O)oc4ccc(C)cc4c3s2)cc1OC | / | / | / | . | / | .
COc1ccc(C(=O)Nc2cccc(-c3ccc4nncn4n3)c2)cc1 | . | . | . | . | . | 17µM
CCOc1nc2c(c(-c3cccs3)c1C#N)Cc1ccccc1-2 | . | . | . | / | . | .
Nc1nonc1C(=O)N/N=C/c1ccc(-c2ccc(Cl)c(C(=O)O)c2)o1 | . | . | . | . | . | ?
O=C(Nc1nc2ccc(S(=O)(=O)N3CCCCC3)cc2s1)c1ccncc1 | . | ? | . | . | . | ?
Cc1oc2ncnc(N3CCCCC3)c2c1C(=O)NCC1CCN(Cc2ccccc2F)CC1 | / | / | / | / | / | .
COc1c(O)ccc(/C=N/NC(=O)c2ccc3c(c2)OCCO3)c1[N+](=O)[O-] | ? | ? | ? | / | ? | 2.69µM
CN1CCN(c2ccccc2NC(=O)c2cc3ccccc3o2)CC1 | . | . | . | . | . | ?
CCOC(=O)C1CCN(C(=O)c2cn(-c3ccccc3)nc2-c2cccnc2)CC1 | . | ? | . | . | . | 13µM
CCOC(=O)Nc1cc(Br)c2c(c1)OCCO2 | . | ? | . | / | 23µM | ?
CC(=O)c1cccc(Nc2cc(C)nc3nc(-c4ccccc4C)nn23)c1 | / | / | / | . | / | 19µM
CCCn1cnc2cc(NC(=O)c3ccco3)ccc21 | 2.82µM | ? | 3.55µM | / | 2.91µM | ?
CCc1ccc(NC(=O)CSc2nnnn2C)cc1 | ? | ? | ? | / | .[9.26 µM] | 24µM
CCn1cc([N+](=O)[O-])c(C(=O)Nc2nc3ccc(OC)cc3s2)n1 | 0.316µM | ? | 0.398µM | . | . | 23.9µM
Cc1cc(C(=O)CSc2cccc[n+]2[O-])c(C)n1-c1ccccc1 | 0.45µM | ? | 0.45µM | 1µM | ? | 1.7µM
CCc1nn2c(=O)cc(COC(=O)c3cccc(NC(=O)c4cccs4)c3)nc2s1 | / | / | / | / | / | .
COc1ccc(-c2csc(-n3ncc(-c4ccccn4)c3N)n2)cc1 | . | . | . | . | . | .
SMILES | Rab9 prom act | ELG1 DNA repair | NPC1 promoter act | SMN2 splice enh | ELG1 genotoxic | FLuc modulator
CCC1CCCCN1C(=O)CSc1nnc(-c2ccc(OC)c(OC)c2)o1 (configuration not stated) | / | / | / | . | / | .
CCCOc1ccc(N2CC(C(=O)Nc3ccccc3C(=O)NCc3ccco3)CC2=O)cc1 (configuration not stated) | . | 18µM | . | . | . | .
O=C(NCCc1cccs1)c1ccc(CS(=O)Cc2ccc(Cl)cc2)o1 (configuration not stated) | . | . | . | / | . | .
O=C(N/N=C/c1ccc([N+](=O)[O-])cc1)c1[nH]ncc1Br | 1µM | ? | 2µM | 11µM | ? | ?
CSc1ccc(C2c3[nH]c4ccccc4c3CCN2C(=O)CCC2CCCC2)cc1 (configuration not stated) | / | / | / | / | / | .
C[C@@]12CC[C@@H]3[C@H](CCC4=CC(=O)CC[C@]43C)[C@@H]1CC[C@@H]2C(=O)COS(=O)(=O)c1ccc(Br)cc1 | / | / | / | .[9.22 µM] | / | /
CC(=O)Nc1ccc(Nc2nc(-c3cc4ccccc4oc3=O)cs2)cc1 | ? | ? | ? | / | ? | 5.4µM
COc1ccc(NC(=S)Nc2cc(C)ccn2)c(OC)c1 | ? | ? | ? | 11.2µM | ? | 2.69µM
O=C(Nc1ccc([N+](=O)[O-])cc1)N1CCc2ccccc2C1 | ? | ? | . | / | ? | ?
O=C(/C=C/c1ccccc1Cl)Nc1cccnc1 | 1.8µM | ? | 1.1µM | / | 4.1µM | 1.3µM
CS(=O)(=O)c1ncc(Cl)c(C(=O)Nc2ccc(N3CCOCC3)cc2)n1 | . | . | . | . | ? | 12µM
CCCn1c(=O)c(C(=O)Nc2ncccc2O)c(O)c2ccccc21 | . | . | . | / | . | .
Cc1c(N)c(=O)n(-c2ccccc2)n1C | . | . | . | . | . | .
COc1ccc(/C=N/NC(=O)c2ccc(Br)cc2)cc1CN1CCOCC1 | . | . | . | / | . | .
CC(C)(C)C(=O)Nc1ccc(/C=C/C(=O)c2ccco2)cc1 | 0.45µM | ? | 0.35µM | / | 18µM | 0.43µM
Nc1cc(N)nc(SCCOc2ccccc2F)n1 | ? | ? | . | 12.6µM | ? | ?
CSCCC(NS(=O)(=O)c1ccc2c(c1)OCCO2)C(=O)N(C)Cc1ccc(C)cc1 (configuration not stated) | . | . | . | / | . | .
CCCCCn1c(CCCNC(=O)c2cccc(C)c2)nc2ccccc21 | / | / | / | . | / | .
O=[N+]([O-])c1ccc2c(c1)N([O-])C1(CCCCC1)[N+]2=O | . | . | . | / | . | 15µM
O=C(CCCn1c(=S)[nH]c2cc3c(cc2c1=O)OCO3)N1CCN(c2ncccn2)CC1 | . | 15µM | . | . | . | .
Nc1c(-c2cccs2)cnn1-c1nc(-c2ccc(Cl)cc2Cl)cs1 | . | . | . | . | . | ?
Cc1cccc(NC(=S)NC(=O)c2oc3ccccc3c2C)n1 | 1.41µM | ? | 1.26µM | / | ? | ?
Cc1ccc(NC(=O)c2oc3ccc(S(=O)(=O)N4CCCCCC4)cc3c2C)c(C)c1 | / | / | / | / | / | .
CCOC(=O)c1cnn(-c2ccccn2)c1N | 4µM | ? | 4µM | / | ? | 21µM
O=C(C1CCCN(c2nnc(-n3cccc3)s2)C1)N1CCN(c2ccccc2)CC1 (configuration not stated) | . | 16µM | . | . | . | .
c1cncc(-c2nc(NCC3CCCO3)c3ccccc3n2)c1 (configuration not stated) | . | 23µM | . | / | . | .
O=c1c(O)cc(C2Oc3cc(O)cc(O)c3CC2O)cc2c(C3Oc4cc(O)cc(O)c4CC3O)cc(O)c(O)c12 (configuration not stated) | / | / | / | . | / | /
Cc1cc(C)n(C(=O)/C(C#N)=N/Nc2cc(Cl)cc(Cl)c2)n1 | . | 16µM | . | . | . | ?

High-throughput results as filed in PubChem BioAssay.
